Source: the supplement of paper PMC11417369
± gives the standard deviation of the averaged measurements. The full ranking holds about 25,000 sequences; the median of “ln(normalized median fluorescence intensity)” is about 8.9, and the highest 2% start at about 10. The list comes from a sample in which the highest values are over-represented; it also holds similar and randomly drawn sequences.

tested on: PfAP2-LT AP2 domain (GST-tagged); experiment: gcPBM binding intensity (ln(normalized median fluorescence intensity)); higher = stronger DNA binding
In short: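 Binding intensity values are the highest Masliner-normalised natural-log median intensity among replicate spots of either probe orientation. The binding step lasted 1 h in 1× PBS with 1% milk, 0.2 mg/ml BSA, 0.5% salmon testes DNA and 0.03% Triton X-100, using GST-tagged P. falciparum DNA-binding domains expressed in E. coli on an Agilent 4 × 180k array of primer-extended double-stranded 36-bp intergenic genomic probes plus negative controls. Alexa488 anti-GST antibody and a 488 nm scan detected bound protein.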

“AGGCTATAATACCATACACACATTTATAAAATAACA [CACACA_site6990]” and “ATACTTATGATAAATACACACTTGAAATTAAGGATT [CACACA_site4772]” are within error of each other in “gcPBM binding intensity (ln)” value: 9.07 ± 0.42 for the first, 8.85 ± 0.37 for the second.

Going from “CATTTTTCTATATGTGCATGTAAGATAAGAATAATT [TGCATGCA_site107]” to “TATTTTTCCATATGCACACACACCGTATCTAGAATA [CACACA_site6654]”, the “gcPBM binding intensity (ln)” value rises from 8.48 ± 0.3 to 9.47 ± 0.37.

“ATAATTAAAATGCTCACACACATAAAAAAAAATTAA [CACACA_site2149]” and “TTATTATTATGATTATTATGATGATTATACAACTGT [TGCATGCA_negctrl_site241]” are within error of each other in “gcPBM binding intensity (ln)” value: 8.94 ± 0.46 for the first, 8.85 ± 0.35 for the second.

“AAATTGAATTAGTTAACACACAACTTTTATTTCATA [CACACA_site2840]” and “TCAAATATATAGAATACACACATGGATATAAGAAAT [CACACA_site4065]” are within error of each other in “gcPBM binding intensity (ln)” value: 8.74 ± 0.4 for the first, 9.2 ± 0.4 for the second.

“TTATAATAAAATGAATATATATAATTTAAAATATTT [CACACA_negctrl_site1651]” and “TATATTTATAAGTGTACACATTATATAAATCCCTAT [CACACA_site6122]” are within error of each other in “gcPBM binding intensity (ln)” value: 8.27 ± 0.54 for the first, 8.65 ± 0.42 for the second.

Compared with “AATTTTCTACAAATGTGTACTAAATAAAATATTACT [XGTACX_site7175]”, “TAAAAAAAAAAAAATACACACACACCGATATATATA [CACACA_site8498]” is higher in “gcPBM binding intensity (ln)” value: 8.63 ± 0.39 for the first, 9.76 ± 0.19 for the second.

“AAAATACATGGACACACACACACACCGATATATATA [CACACA_site5885]” and “TGGGAATAAAAACACACACACACACCGATATATATA [CACACA_site5875]” are within error of each other in “gcPBM binding intensity (ln)” value: 10.4 ± 0.21 for the first, 10.1 ± 0.41 for the second.

First: GGAATAATATAAAACACACACATAAATATAAATATA [CACACA_site3376]
Second: AAAAAGGATAAACACACACACACACCGATATATATA [CACACA_site8206]
The “gcPBM binding intensity (ln)” value of the first is lower: 9.45 ± 0.35 for the first, 10.34 ± 0.099 for the second.

“AAAAAAAAAAGAATAGCACACACACCGATATAAATA [CACACA_site8111]” and “AAGGATATAACATACACACACACACCGATATATATA [CACACA_site6136]” are within error of each other in “gcPBM binding intensity (ln)” value: 9.71 ± 0.37 for the first, 10 ± 0.29 for the second.

Compared with “CACTAAAATAAACACACACACACACCGATATATATA [CACACA_site9379]”, “AATAAAAAGGAACACACACACACACCGATATATATA [CACACA_site5895]” is higher in “gcPBM binding intensity (ln)” value: 9.96 ± 0.014 for the first, 10.08 ± 0.085 for the second.

“AAAAAAAAAAAAAATACACACACACCGATATATATA [CACACA_site8142]” and “CAAAATAATATATATACACACACACCGATATATATA [CACACA_site8082]” are within error of each other in “gcPBM binding intensity (ln)” value: 9.775 ± 0.092 for the first, 9.81 ± 0.18 for the second.

Compared with “AATATAAATAAAAACACACACACACCGATATATATA [CACACA_site5283]”, “TGGAACCTTTAAAATACACACCCAAATCCTTTGAAA [CACACA_site7671]” is lower in “gcPBM binding intensity (ln)” value: 10.2 ± 0.11 for the first, 8.69 ± 0.35 for the second.

“AGAGAGAGAAATACAAGTACATGTGAAACCAATCTA [XGTACX_site2767]” and “GCATCGATCAAACATACACACATGGTTAATAAAAAT [CACACA_site8651]” are within error of each other in “gcPBM binding intensity (ln)” value: 9.04 ± 0.46 for the first, 9.24 ± 0.47 for the second.

Going from “TTTAAAAAAAGCAGTACATGCAAAATAATAACAAGC [TGCATGCA_site392]” to “TACACAAGGGGAAAAATATATATATATATATATATA [TGCATGCA_negctrl_site217]”, the “gcPBM binding intensity (ln)” value rises from 9.2 ± 0.48 to 9.88 ± 0.028.

First: TATTTTTTTTCGTAATGTACATAAAAAATGCAAAAA [XGTACX_site8491]
Second: CATCCGTTGATATATGCATGCATATTGTTATTACCA [TGCATGCA_site868]
The “gcPBM binding intensity (ln)” value of the first is lower: 8.27 ± 0.36 for the first, 9.11 ± 0.36 for the second.

“TTTATATATAAATAATGTACAAAAAATTTTAAAAAG [XGTACX_site7990]” and “ACAGTTTGTCTGAGTAGTACATAAATACTTGAAAGG [XGTACX_site7792]” are within error of each other in “gcPBM binding intensity (ln)” value: 8.39 ± 0.39 for the first, 8.79 ± 0.45 for the second.

“GCTATAAATACAGACGCACACATATACATACAGATA [CACACA_site5778]” and “GCTATAAATACAGACGCACACATATACATACATATA [CACACA_site3329]” are within error of each other in “gcPBM binding intensity (ln)” value: 9.33 ± 0.42 for the first, 9.42 ± 0.33 for the second.

“CTAAAATACAGACACACACACACATATATATATATA [CACACA_site4150]” and “CACACGCACAGACACACACACACACGGATATAAATA [CACACA_site6301]” are within error of each other in “gcPBM binding intensity (ln)” value: 10.07 ± 0.021 for the first, 10.2 ± 0.38 for the second.

“CGCGCACACGGACACACACACACACGGATATAAATA [CACACA_site7102]” and “CACGCATACAGACACACACACACACGGATATAAATA [CACACA_site6445]” are within error of each other in “gcPBM binding intensity (ln)” value: 10 ± 0.4 for the first, 10.2 ± 0.4 for the second.

“CGCATACACAGACACACACACACATATAAATATGTA [CACACA_site6444]” and “TTTAAATACAGACATACACACATACACGCACATATA [CACACA_site6400]” are within error of each other in “gcPBM binding intensity (ln)” value: 9.98 ± 0.47 for the first, 9.49 ± 0.37 for the second.

Going from “TACAGACTAAAATACACACACACACGCACATATATA [CACACA_site7875]” to “AAAATACACAGACACACACACATATAAATAAATATT [CACACA_site7871]”, the “gcPBM binding intensity (ln)” value falls from 10.2 ± 0.18 to 9.79 ± 0.19.

“AAAAAATACAGACACACACACACACGCATATAAATA [CACACA_site7644]” and “CACACGCACAGACACACACACACATATAAATATGTA [CACACA_site6300]” are within error of each other in “gcPBM binding intensity (ln)” value: 10.1 ± 0.25 for the first, 9.89 ± 0.37 for the second.

“AAATCGTGCACGGACACATGCAGTAGCCGAGAATTA [TGCATGCA_site733]” and “AAAAAAAAGAAAAAAACACACAATGGAAAAAATGTA [CACACA_site3675]” are within error of each other in “gcPBM binding intensity (ln)” value: 9.12 ± 0.38 for the first, 8.93 ± 0.59 for the second.

“TATAAAATAAATAACAAAAAAAATAAAATAAAAATA [TGCATGCA_negctrl_site297]” and “TGCCCTTTGGTTATAACACACATGCACACGTAAATA [CACACA_site7750]” are within error of each other in “gcPBM binding intensity (ln)” value: 8.6 ± 0.7 for the first, 9.4 ± 0.23 for the second.

TTTTGTTATTAGAGGGTGCTTATAATGAACTCCTAC and TTATGAATACTTCAAGTGCATTTATTTTATATGACA are within error of each other in “gcPBM binding intensity (ln)” value: 8.65 ± 0.49 for the first, 8.63 ± 0.48 for the second.

“ATATTGGAATAAATTTGTACATATATATATTATTCA [XGTACX_site916]” and “CTGTTTTTGTTTTAAAGTACATTGTTCAATATACAT [XGTACX_site5288]” are within error of each other in “gcPBM binding intensity (ln)” value: 8.7 ± 0.44 for the first, 8.82 ± 0.43 for the second.

“TAAATAAATTTATACACACACACACGGATATAAATA [CACACA_site6532]” and “AAATATAATAAAATGACACACGCATATATATATATA [CACACA_site8900]” are within error of each other in “gcPBM binding intensity (ln)” value: 9.82 ± 0.071 for the first, 9.775 ± 0.064 for the second.

First: ATAGTATACAGACACACACACACACGGATATAAATA [CACACA_site6914]
Second: TAAAAAATATTATATACACACAGTATAAAAAAAAAT [CACACA_site4012]
The “gcPBM binding intensity (ln)” value of the first is higher: 10.1 ± 0.36 for the first, 8.95 ± 0.49 for the second.

“ATATAATAAAATGACACACGCATATATATATATATA [CACACA_site2789]” and “CACACTAAAAGACACACACACACACGCATATAAATA [CACACA_site7874]” are within error of each other in “gcPBM binding intensity (ln)” value: 9.955 ± 0.021 for the first, 10.3 ± 0.4 for the second.
